Assay results reported in PubChem BioAssay (EPA / NIEHS).
The source made the active and inactive calls. Rule for the calls: active = hit-call score of the fitted dose curve at least 0.9, where 1 is the maximum; inactive = score below 0.9.

Tests used:
Details in all cases: mRNA level, 48 h; actives raise or lower the signal
[1] = read-out: Apoptosis regulator Bcl-2 (Homo sapiens) (UniProt P10415); experiment: LTEA_HepaRG_BCL2: Life Technologies and Expression Analysis (LTEA) Assay for Bcl-2 gene using HepaRG (AID 2283475)
In short: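 Each chemical was tested in duplicate on HepaRG cultures held in serum-free induction medium for 48 h, highest concentration 100 uM with half-log dilutions. Transcript levels came from multiplexed qRT-PCR, normalised to housekeeping genes; activity was scored in either direction relative to DMSO.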

[2] = read-out: Bcl-2 (BID) gene, BID (gene 637); experiment: LTEA_HepaRG_BID: Life Technologies and Expression Analysis (LTEA) Assay for Bcl-2 (BID) gene using HepaRG (AID 2283476)
In short: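 Assay used HepaRG hepatic cells treated 48 h in serum-free medium with half-log dilutions from 100 uM. Endpoint: BID mRNA, qRT-PCR, normalized to ACTB/GAPDH/POLR2A.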

[3] = read-out: Caspase-3 (Homo sapiens) (UniProt P42574); experiment: LTEA_HepaRG_CASP3: Life Technologies and Expression Analysis (LTEA) Assay for cysteine-aspartic acid protease (CASP3) using HepaRG (AID 2283477)
In short: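 Differentiated HepaRG cells, plated 48 h, were treated in duplicate in serum-free induction medium for 48 h with eight half-log concentrations up to 100 uM in 0.5% DMSO. CASP3 mRNA measured by qRT-PCR, normalized to ACTB, GAPDH, POLR2A.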

[4] = read-out: Cytochrome P450 (CYP24A1), CYP24A1 (gene 1591); experiment: LTEA_HepaRG_CYP24A1: Life Technologies and Expression Analysis (LTEA) Assay for Cytochrome P450 (CYP24A1) using HepaRG (AID 2283478)
In short: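 HepaRG cells plated 48 h, then exposed in duplicate in serum-free induction medium for 48 h to 8-point half-log series from 100 uM in 0.5% DMSO. CYP24A1 mRNA by Fluidigm qRT-PCR, normalized to ACTB, GAPDH, POLR2A; bidirectional fit versus DMSO.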

[5] = read-out: Cytochrome P450 (CYP1A2), CYP1A2 (gene 1544); experiment: LTEA_HepaRG_CYP1A2: Life Technologies and Expression Analysis (LTEA) Assay for Cytochrome P450 (CYP1A2) using HepaRG (AID 2283479)
In short: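 Differentiated human HepaRG cells in serum-free induction medium exposed 48 hours in duplicate to 8 half-log concentrations from 100 uM, 0.5% DMSO. CYP1A2 mRNA quantified by qRT-PCR, normalized to ACTB, GAPDH and POLR2A; bidirectional fitting versus DMSO.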

[6] = read-out: cysteine-aspartic acid protease (CASP8), CASP8 (gene 841); experiment: LTEA_HepaRG_CASP8: Life Technologies and Expression Analysis (LTEA) Assay for cysteine-aspartic acid protease (CASP8) using HepaRG (AID 2283480)
In short: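 qRT-PCR readout of CASP8 mRNA, normalized to three housekeeping genes, after 48 h chemical exposure of HepaRG cells; 8-point half-log series, top 100 uM, 0.5% DMSO vehicle. Bidirectional curve fitting against DMSO baseline.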

[7] = read-out: Cytochrome P450 (CYP2B6), CYP2B6 (gene 1555); experiment: LTEA_HepaRG_CYP2B6: Life Technologies and Expression Analysis (LTEA) Assay for Cytochrome P450 (CYP2B6) using HepaRG (AID 2283481)
In short: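 Differentiated human HepaRG cells in serum-free induction medium, dosed in duplicate for 48 h over 8 half-log concentrations topping at 100 uM (0.5% DMSO). CYP2B6 mRNA measured by TaqMan qRT-PCR, normalized to ACTB, GAPDH, POLR2A; bidirectional fit versus DMSO.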

[8] = read-out: Cytochrome P450 2C19 (Homo sapiens) (UniProt P33261); experiment: LTEA_HepaRG_CYP2C19: Life Technologies and Expression Analysis (LTEA) Assay for CYP2C19 using HepaRG (AID 2283482)
In short: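 Differentiated HepaRG cells in serum-free induction medium exposed 48 h in duplicate, 8 concentrations from 100 uM by half-log steps in 0.5% DMSO. CYP2C19 mRNA measured by TaqMan qRT-PCR, normalized to ACTB, GAPDH, POLR2A. Bidirectional fit versus DMSO.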

[9] = read-out: CYP2C8 (gene 1558); experiment: LTEA_HepaRG_CYP2C8: Life Technologies and Expression Analysis (LTEA) Assay for CYP2C8 using HepaRG (AID 2283483)
In short: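 HepaRG (human liver line), 48 h chemical exposure, 8-pt half-log series from 100 uM, 0.5% DMSO vehicle. Readout: CYP2C8 transcript by qRT-PCR, housekeeping-normalized. Bidirectional fit vs DMSO baseline.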

[10] = read-out: CYP2C9 (gene 1559); experiment: LTEA_HepaRG_CYP2C9: Life Technologies and Expression Analysis (LTEA) Assay for CYP2C9 using HepaRG (AID 2283484)
In short: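 HepaRG, 48 h dosing, 8-pt half-log series, top 100 uM, 0.5% DMSO vehicle. Read-out: CYP2C9 transcript by TaqMan qRT-PCR, housekeeping-normalized (ACTB/GAPDH/POLR2A). Gain or loss fitted vs DMSO baseline.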

[11] = read-out: CYP2E1 (gene 1571); experiment: LTEA_HepaRG_CYP2E1: Life Technologies and Expression Analysis (LTEA) Assay for CYP2E1 using HepaRG (AID 2283485)
In short: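 Assay uses 48 h exposure of HepaRG hepatic cells, eight concentrations to 100 uM. Expression of CYP2E1 is quantified by TaqMan qRT-PCR with ACTB, GAPDH and POLR2A normalization; curves fitted in both directions relative to vehicle.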

[12] = read-out: CYP4A11 (gene 1579); experiment: LTEA_HepaRG_CYP4A11: Life Technologies and Expression Analysis (LTEA) Assay for CYP4A11 using HepaRG (AID 2283486)
In short: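 Differentiated HepaRG cells, 48 h after plating, exposed in duplicate for 48 h to 8 half-log concentrations up to 100 uM in 0.5% DMSO in serum-free induction medium. CYP4A11 mRNA measured by TaqMan qRT-PCR, normalized to ACTB, GAPDH and POLR2A.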

[13] = read-out: DNA damage-inducible transcript 3 (DDIT3), DDIT3 (gene 1649); experiment: LTEA_HepaRG_DDIT3: Life Technologies and Expression Analysis (LTEA) Assay for DNA damage-inducible transcript 3 (DDIT3) using HepaRG (AID 2283488)
In short: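 Eight-point concentration-response (100 uM highest, half-log dilutions) in HepaRG, 48 h, duplicate wells. Endpoint: qRT-PCR mRNA, normalized (ACTB, GAPDH, POLR2A), bidirectional fitting with DMSO as baseline.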

[14] = read-out: Pro-epidermal growth factor (Homo sapiens) (UniProt P01133); experiment: LTEA_HepaRG_EGF: Life Technologies and Expression Analysis (LTEA) Assay for Epidermal growth factor (EGF) using HepaRG (AID 2283489)
In short: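 HepaRG cells (~100,000/well, 48 h pre-culture) exposed in duplicate for 48 h in serum-free induction medium to 8 half-log concentrations up to 100 uM in 0.5% DMSO. EGF mRNA by qRT-PCR, normalized to ACTB/GAPDH/POLR2A; bidirectional fit versus DMSO.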

[15] = read-out: Early growth response protein 1 (EGR1) transcription factor, EGR1 (gene 1958); experiment: LTEA_HepaRG_EGR1: Life Technologies and Expression Analysis (LTEA) Assay for Early growth response protein 1 (EGR1) transcription factor using HepaRG (AID 2283490)
In short: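 HepaRG, 48 h exposure, 8-pt half-log series from 100 uM, 0.5% DMSO vehicle; EGR1 transcript by TaqMan qRT-PCR (Fluidigm array), housekeeping-normalized; bidirectional fit relative to DMSO baseline.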

[16] = read-out: Ezrin (EZR), EZR (gene 7430); experiment: LTEA_HepaRG_EZR: Life Technologies and Expression Analysis (LTEA) Assay for Ezrin (EZR) using HepaRG (AID 2283491)
In short: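 Gain or loss of EZR mRNA is scored relative to 0.5% DMSO in human HepaRG cultures treated 48 h with test chemicals in duplicate, eight half-log concentrations from 100 uM.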

[17] = read-out: CYP3A5 (gene 1577); experiment: LTEA_HepaRG_CYP3A5: Life Technologies and Expression Analysis (LTEA) Assay for CYP3A5 using HepaRG (AID 2283493)
In short: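 Readout was CYP3A5 mRNA by qRT-PCR. HepaRG cultures were exposed for 48 h in serum-free induction medium to chemicals at up to 100 uM, and responses were fitted in both directions relative to DMSO vehicle.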

[18] = read-out: Fatty Acid-Binding Protein 1 (FABP1), FABP1 (gene 2168); experiment: LTEA_HepaRG_FABP1: Life Technologies and Expression Analysis (LTEA) Assay for Fatty Acid-Binding Protein 1 (FABP1) using HepaRG (AID 2283494)
In short: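 qRT-PCR readout of FABP1 transcript (normalized to three housekeeping genes) after 48 h chemical exposure of HepaRG cells; eight concentrations, half-log steps, max 100 uM, 0.5% DMSO vehicle; gain or loss fitted relative to DMSO baseline.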

[19] = read-out: Cytochrome P450 3A7 (Homo sapiens) (UniProt P24462); experiment: LTEA_HepaRG_CYP3A7: Life Technologies and Expression Analysis (LTEA) Assay for CYP3A7 using HepaRG (AID 2283492)
In short: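 Differentiated HepaRG cells in serum-free induction medium exposed 48 h in duplicate to 8-point half-log series from 100 uM top in 0.5% DMSO. CYP3A7 mRNA by qRT-PCR, normalized to ACTB/GAPDH/POLR2A, bidirectional fit versus DMSO.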

Measured: AC50

Chain of Cytochrome P450 3A7 (Homo sapiens) (P24462 whole entry, looked up): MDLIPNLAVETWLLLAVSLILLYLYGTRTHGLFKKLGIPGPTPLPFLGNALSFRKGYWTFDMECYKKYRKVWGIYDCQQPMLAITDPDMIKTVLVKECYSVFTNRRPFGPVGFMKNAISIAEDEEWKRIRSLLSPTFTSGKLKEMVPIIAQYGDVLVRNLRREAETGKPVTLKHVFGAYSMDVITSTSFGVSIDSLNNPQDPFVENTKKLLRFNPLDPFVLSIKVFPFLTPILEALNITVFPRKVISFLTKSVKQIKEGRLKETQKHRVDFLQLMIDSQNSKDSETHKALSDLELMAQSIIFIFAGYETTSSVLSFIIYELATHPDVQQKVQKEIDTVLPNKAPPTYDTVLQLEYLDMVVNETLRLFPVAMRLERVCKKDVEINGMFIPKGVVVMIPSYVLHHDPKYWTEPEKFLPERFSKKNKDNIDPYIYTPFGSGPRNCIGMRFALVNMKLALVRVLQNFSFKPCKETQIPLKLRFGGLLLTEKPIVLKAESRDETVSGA
Chain of Caspase-3 (Homo sapiens) (P42574 whole entry, looked up): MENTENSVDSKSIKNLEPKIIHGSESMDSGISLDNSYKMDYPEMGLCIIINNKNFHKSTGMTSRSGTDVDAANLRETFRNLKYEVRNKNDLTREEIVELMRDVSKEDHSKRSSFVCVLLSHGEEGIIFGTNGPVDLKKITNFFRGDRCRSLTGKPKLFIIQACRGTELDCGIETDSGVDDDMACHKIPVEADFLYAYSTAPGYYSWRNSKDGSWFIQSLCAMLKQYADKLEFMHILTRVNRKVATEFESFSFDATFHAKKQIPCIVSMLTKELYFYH
Chain of Cytochrome P450 2C19 (Homo sapiens) (P33261 whole entry, looked up): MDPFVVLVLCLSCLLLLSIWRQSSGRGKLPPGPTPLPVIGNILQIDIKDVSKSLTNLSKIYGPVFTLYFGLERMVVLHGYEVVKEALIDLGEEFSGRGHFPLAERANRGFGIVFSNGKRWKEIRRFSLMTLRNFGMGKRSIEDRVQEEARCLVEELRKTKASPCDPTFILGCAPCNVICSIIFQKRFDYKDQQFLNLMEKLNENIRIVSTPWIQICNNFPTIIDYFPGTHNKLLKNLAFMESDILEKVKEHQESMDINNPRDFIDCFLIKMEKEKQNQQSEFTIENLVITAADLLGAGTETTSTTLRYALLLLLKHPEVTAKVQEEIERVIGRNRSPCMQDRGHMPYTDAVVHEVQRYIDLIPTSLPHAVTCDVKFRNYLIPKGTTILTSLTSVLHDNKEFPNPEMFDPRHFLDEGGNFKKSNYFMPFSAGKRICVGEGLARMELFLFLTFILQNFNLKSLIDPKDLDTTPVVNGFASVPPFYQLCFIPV
Chain of Apoptosis regulator Bcl-2 (Homo sapiens) (P10415 whole entry, looked up): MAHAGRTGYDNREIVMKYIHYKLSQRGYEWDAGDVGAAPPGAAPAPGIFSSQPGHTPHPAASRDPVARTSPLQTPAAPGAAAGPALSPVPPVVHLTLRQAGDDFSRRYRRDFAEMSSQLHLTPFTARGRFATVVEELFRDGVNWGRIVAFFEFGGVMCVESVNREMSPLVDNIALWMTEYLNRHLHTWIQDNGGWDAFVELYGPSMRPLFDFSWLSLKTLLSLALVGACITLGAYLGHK

CCCCC(CC)COC(=O)c1ccccc1C(=O)O (stereo not drawn)
active: [7] 29.1 µM | [11] 76.7 µM | [12] 50.8 µM
not listed: [19]
inactive: all other assays above

C[C@]12C[C@H](O)[C@H]3[C@@H](CCC4=CC(=O)CC[C@@]43C)[C@@H]1CC[C@@H]2C(=O)CO
active: [7] 50 µM | [9] 50 µM | [19] 50 µM
not listed: [5] | [8] | [10] | [13]
inactive: all other assays above

CCCCCOC(=O)COc1cc(N2C(=O)C3=C(CCCC3)C2=O)c(F)cc1Cl
active: [4] 3.16 nM | [7] 25.9 µM
inactive: all other assays above

COC(=O)CSc1cc(N=c2sc(=O)n3n2CCCC3)c(F)cc1Cl
active: [7] 38.8 µM | [8] 24 µM | [11] 50 µM | [19] 16 µM
inactive: all other assays above

CCOC(=O)c1ccc(O)cc1
not listed: [8]
inactive: all other assays above

O=C(c1ccc(O)cc1O)c1ccc(O)cc1O
inactive: all assays above
